Sampled rows, rich in hits. Any-hit rate of the full collection: about 2.1%.
ABCB6 inh MLPCN: inhibitors of human ABC transporter ABCB6 | 360,000 compounds, 0.19% hits | K562-ABCB6 porphyrin accumulation, flow cytometry, 1 h; active compounds read low | fluorescence ratio to DMSO, % at 10 µM | Q9NP58;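 active means fluorescence ratio to DMSO below 75%, the collection mean minus 3 SD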;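 further: signal is porphyrin accumulated inside mitochondria; 100% equals median channel fluorescence of DMSO control wells; lower ratio means ABCB6 inhibition with less porphyrin fluorescence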
Target sequence (Q9NP58 whole entry, looked up): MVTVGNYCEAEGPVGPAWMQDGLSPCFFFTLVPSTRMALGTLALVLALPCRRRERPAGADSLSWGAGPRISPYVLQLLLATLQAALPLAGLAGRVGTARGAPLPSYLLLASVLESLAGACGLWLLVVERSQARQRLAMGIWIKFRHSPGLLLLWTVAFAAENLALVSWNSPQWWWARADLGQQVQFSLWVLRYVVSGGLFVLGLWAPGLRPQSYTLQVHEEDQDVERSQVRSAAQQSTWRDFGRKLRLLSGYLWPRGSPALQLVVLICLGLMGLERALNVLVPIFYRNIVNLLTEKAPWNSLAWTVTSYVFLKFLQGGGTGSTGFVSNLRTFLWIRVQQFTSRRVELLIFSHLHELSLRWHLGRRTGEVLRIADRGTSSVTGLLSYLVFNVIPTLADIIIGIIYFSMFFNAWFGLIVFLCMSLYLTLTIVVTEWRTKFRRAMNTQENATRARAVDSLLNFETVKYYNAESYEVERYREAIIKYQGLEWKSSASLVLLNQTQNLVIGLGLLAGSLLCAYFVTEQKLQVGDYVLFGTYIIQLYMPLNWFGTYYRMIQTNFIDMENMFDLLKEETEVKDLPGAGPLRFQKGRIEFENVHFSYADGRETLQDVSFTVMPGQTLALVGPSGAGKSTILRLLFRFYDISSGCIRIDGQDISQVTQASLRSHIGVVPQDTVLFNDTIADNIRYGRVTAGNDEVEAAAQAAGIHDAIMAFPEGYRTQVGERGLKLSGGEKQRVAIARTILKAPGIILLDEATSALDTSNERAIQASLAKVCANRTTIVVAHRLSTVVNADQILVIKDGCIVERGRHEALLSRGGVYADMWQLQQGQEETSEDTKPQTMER
SMARCA2 act: SMARCA2 function activation, primary screen; activation, % at 9.1 µM; 370,000 compounds, 1% hits; MG213 cells, MMTV-luciferase reporter, dexamethasone, overnight; in the data active means activation above about 7.8%;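 further: 0% = vehicle wells and 100% = reference activator wells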
MsrA inhibitor: bovine MsrA inhibition | purified bovine MsrA, absorbance read-out | inhibition, % at 15.5 µM | 360,000 compounds, 0.75% hits;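 further: 0% = vehicle wells with enzyme and 100% = reference inhibitor wells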
bovine MsrA act: activators of bovine methionine sulfoxide reductase A | purified bovine MsrA, absorbance read-out | activation, % at 10.6 µM | 360,000 compounds, 0.3% hits; in the data active means activation above about 7.5%;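 further: 0% = vehicle and 100% = reference activator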
MsrA conf: confirmation of bovine MsrA inhibitors; shares compounds with MsrA inhibitor; purified bovine MsrA, absorbance read-out; inhibition, % at 15.5 µM; 2,300 compounds, 41% hits;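 further: coupled to thioredoxin reductase with NADPH and selenocystamine and DMSO as substrate; 0% = vehicle only and 100% = full effect of reference inhibitor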
Numbers without * were called inactive; x = not tested or not shown. Unless noted, no stated cut-off is given here; in the data, active means inhibition above about 4.5%; inactive means the rest.

SMILES	ABCB6 inh MLPCN	SMARCA2 act	MsrA inhibitor	bovine MsrA act	MsrA conf
COC(=O)[C@]12C=CCN1[C@H](c1ccc(OC)c(OC)c1)c1c(c3ccccc3n1S(=O)(=O)c1ccc(C)cc1)C2	x	-2	x	x	x
Cc1ccsc1/C=N/NC(=O)C(=O)NCC(C)C	106	0	5.6*	-3	3
Oc1oc(-c2ccccc2)nc1C=NCc1ccncc1	97	1	5.9*	-1	5
COc1ccc(/C=C/C2=NN(Cc3ccccc3)C(=O)CC2)cc1	100	-2	3	-5	x
CN(C)c1ccc(/C=N/N2C(=S)SC(C)(C)C2N(O)C(=O)Nc2ccc([N+](=O)[O-])cc2)cc1 (centres undefined)	91	-3	6.1*	-10	2
CCOc1ccccc1-n1c(=S)sc2c(=O)n(-c3ccc(F)cc3)c(SCC(=O)O)nc21	93	-1	5.6*	-3	2
Cn1c(SCC(=O)Nc2ccccc2-c2ccccc2)nnc1-c1ccccc1	x	-4	x	x	x
C=CCNC(=O)CSc1nc2c(c(=O)[nH]1)CCCC2	x	-5	x	x	x
O=C(COC(=O)c1ccc(Cl)c(S(=O)(=O)N2CCCC2)c1)NC1CCCCC1	90	-2	0	-4	x
O=C(/C=C/c1ccco1)Nc1cc(Cl)ccc1C(=O)O	98	-4	6.8*	-6	5.2*
COc1ccc(C2=NS(=O)(=O)N(C)C(C(=O)N3CCC(C(N)=O)CC3)=C2)cc1	98	-4	6.1*	-4	3
Cc1ccc(Nc2n[nH]c(C)c2[N+](=O)[O-])cc1C	86	6	11*	-8	8.2*
Oc1[nH]c2ccccc2c1C=Nc1ccccc1	100	0	5.1*	-3	2
Cc1c(NC(=S)N/N=C/C=C/c2ccc([N+](=O)[O-])cc2)c(=O)n(-c2ccccc2)n1C	94	-4	9.8*	-3	4.9*
C/C(=C\c1ccc2c(c1)OCO2)C(=O)c1c(C)cc(C)[nH]c1=O	89	-2	5.5*	-6	3
c1ccc(-c2nc3cc4ccccc4cc3[nH]2)nc1	99	5	2	0	x
Cc1nn(CCC(N)=S)c2nc(-c3cccs3)cc(C(F)(F)F)c12	100	3	4.8*	-3	4
Cc1csc(NC(=O)c2ccc(OCC3CCCO3)cc2)n1 (centres undefined)	102	1	1	-1	x
CN1/C(=C/C(=O)C2CC2)C(C)(C)c2ccccc21	187	-4	5.8*	-2	5.1*
O=C(CCCN1C(=O)S/C(=C\c2ccccc2)C1=O)NNC(=O)c1ccccc1O	95	-10	4.7*	-6	4
CNC(=O)C[C@H]1C(=O)N(c2ccc(Br)cc2)C[C@@H]1CSC	95	-3	5.6*	-1	3
COc1cccc(CN(C)C(=O)c2ccc3c(=O)n4c(nc3c2)CCC4)c1	96	-1	-2	-2	x
COc1cc(/C=N/NC(=O)c2ccc(-n3cccc3)cc2)ccc1O	86	-2	5.9*	-5	4.8*
CCOC(=O)C1=C[C@@H](C(C)(C)C)N(S(=O)(=O)c2ccc(C)cc2)[C@H]1c1ccc(F)cc1	97	-4	-1	2	x
C/C(=N\Nc1ccc(Cl)c(C(=O)O)c1)c1cc2ccccc2o1	98	-4	5.4*	-5	5.8*
SMILES	ABCB6 inh MLPCN	SMARCA2 act	MsrA inhibitor	bovine MsrA act	MsrA conf
Cc1cccc(-c2cccc3c4c([nH]c23)[C@@H]2C[C@H](N(C)C(=O)c3cccc(Cl)c3)[C@H]([C@H](C)O)CN2CC4)c1	x	-5	x	x	x
CCOC(=O)c1sc(/N=C/c2ccc(O)cc2O)cc1C	98	0	5.3*	-11	2
O=C1Nc2ccccc2/C1=C/c1cccnc1	94	2	3	-9	x
COc1ccc(/C=N/NC(=O)c2c(C)n(C)c3ccc(OC)cc23)c(OC)c1	104	2	4.9*	-5	4
N#Cc1cccc(NC(=O)OC2CC3CC2[C@H]2CCCCN2C3)c1 (some centres undefined)	x	-3	x	x	x
CN(C)c1ccc(C(=O)c2ccccc2C(=O)O)c(O)c1	93	-1	6.4*	-8	5.8*
Cn1cnc2cc(NC(=O)c3ccco3)ccc21	99	3	2	2	x
O=C(N/N=C/c1ccc([N+](=O)[O-])cc1)c1cccs1	97	1	5.4*	-4	5.0*
COc1ccc(CN2C(=O)CCCC2(C)c2nnnn2-c2c(C)cccc2C)cc1OC (centres undefined)	x	1	x	x	x
O=C(N/N=C/c1ccc(O)cc1O)c1ccncc1	99	-1	4.9*	-1	4
O=C(CN1C(=O)S/C(=C\c2cccs2)C1=O)Nc1ccc(C(=O)O)c(O)c1	94	0	5.3*	-5	6.0*
Cc1ccc(-n2c(SCC(=O)Nc3ccc(S(=O)(=O)Nc4cc(C)nc(C)n4)cc3)nnc2-c2ccc(C(C)(C)C)cc2)cc1	x	-4	x	x	x
O=S1(=O)c2ccc(Br)cc2OC[C@@H](Cc2ccccc2)N1Cc1cn(CC2CCCCC2)nn1	x	-1	x	x	x
N#C/C(=C\c1cccnc1)c1ccc([N+](=O)[O-])cc1	97	-3	4	5	x
CC(=O)N(Cc1cc(=O)[nH]c2ccccc12)c1ccccc1C	104	-3	1	-2	x
CCOc1cc(/C=N/NC(=O)c2ccc3c(c2)OCCO3)cc(Br)c1O	99	0	6.0*	-4	6.9*
CCN(CC)c1ccc(NC(=O)CSc2nnc(-c3ccc(Cl)cc3)n2Cc2ccco2)cc1	x	-4	x	x	x
O=C(Cn1ccc(C(F)(F)F)n1)N/N=C/c1ccc(N2CCOCC2)cc1	94	-1	5.2*	-4	4
COc1cc(/C=C2/NC(=O)N(Cc3ccccc3F)C2=O)cc(OC)c1O	99	-4	5.0*	-4	2
COc1ccc(C2=NS(=O)(=O)N(C)C(C(=O)NCc3cccs3)=C2)cc1OC	103	-5	4.7*	-2	2
O=C(/C=C/c1cccs1)Nc1ccncc1	102	0	5.9*	-7	5.3*
O=C(COCc1ccccc1)NC1CCCCN(Cc2ccc(Cl)cc2)C1=O (centres undefined)	x	-2	x	x	x
Oc1ccc(/C=N/Nc2ccc(C(F)(F)F)cn2)cc1	104	-2	5.5*	1	3
CNC(=O)[C@@H](NC(=O)[C@H](CC(C)C)[C@H](O)C(=O)NO)C(C)(C)C	x	-9	x	x	x
CC(C)C[C@H]1COc2cc(Br)ccc2S(=O)(=O)N1Cc1cn(CCC2OCCCO2)nn1	x	0	x	x	x
SMILES	ABCB6 inh MLPCN	SMARCA2 act	MsrA inhibitor	bovine MsrA act	MsrA conf
COc1cc(/C=N/N=C2/NC(=O)C(CC(=O)O)S2)ccc1OCc1ccc(Cl)cc1 (centres undefined)	97	1	5.3*	-7	6.0*
Cc1c(NC(=O)C2CCCN(S(=O)(=O)c3ccc(Br)s3)C2)c(=O)n(-c2ccccc2)n1C (centres undefined)	x	-2	x	x	x
Cc1ccc(/C=N/N=C2/NC(=O)C(CC(=O)N3CCOCC3)S2)cc1 (centres undefined)	100	-3	5.8*	-4	2
CCN(C(=O)CN1C(=O)NC(c2ccccc2)(c2ccccc2)C1=O)c1ccccc1	96	-2	-1	-3	x
CCCCCCCCN1C(=O)[C@@H](CC(=O)NCCCOC)C[C@@]2(C(=O)OC)C1=C[C@H](COCc1ccccc1)O[C@@H]2C	x	-1	x	x	x
C=CCN1[C@H](CO)[C@H](c2ccccc2)[C@@H]1C#N	x	-3	x	x	x

High-throughput results from PubChem.
